# In article PMC7862700, “An all-to-all approach to the identification of sequence-specific readers for epigenetic DNA modifications on cytosine”:
# Key:
# Assay in all cases: DAPPL (digital affinity profiling via proximity ligation, sequencing); 10 mM Tris-HCl pH 7.5, 50 mM NaCl, 1 mM DTT, 4% glycerol, room temperature, 30 min; GST-TFs on glutathione beads, 16-mer random dsDNA library, 0.1% formaldehyde crosslink after washing; high values mean tight binding
# FLI1 = target: T1, FLI1 (Homo sapiens, UniProt Q01543 1-452); details: protein: recombinant; tags: N-terminal GST; dsDNA, one strand shown
# T1 sequence: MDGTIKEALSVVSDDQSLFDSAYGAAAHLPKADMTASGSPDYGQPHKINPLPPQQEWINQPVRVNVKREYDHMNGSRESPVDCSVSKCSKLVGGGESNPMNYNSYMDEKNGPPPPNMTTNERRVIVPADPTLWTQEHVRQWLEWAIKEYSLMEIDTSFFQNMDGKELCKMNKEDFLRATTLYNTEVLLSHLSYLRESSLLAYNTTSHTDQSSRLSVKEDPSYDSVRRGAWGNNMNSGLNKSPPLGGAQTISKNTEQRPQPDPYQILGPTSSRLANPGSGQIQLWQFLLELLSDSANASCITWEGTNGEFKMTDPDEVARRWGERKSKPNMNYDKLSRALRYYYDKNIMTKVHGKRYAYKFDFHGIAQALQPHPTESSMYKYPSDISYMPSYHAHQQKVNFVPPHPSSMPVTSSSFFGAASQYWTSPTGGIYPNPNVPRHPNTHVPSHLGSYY
# Procedure, shortened: (§1)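 Binding signal is each hexamer's read frequency for a factor divided by its frequency in the tag-only sample. The factors were GST-fused human transcription factors from yeast, captured on glutathione beads, DNA-barcoded and pooled with that sample. Pools were incubated with 200 nmole of a random double-stranded 16-mer DNA library in Tris/NaCl/DTT/glycerol buffer at room temperature for 30 min, then washed, crosslinked with 0.1% formaldehyde, proximity-ligated with BsaI/T4 ligase (1 h, 37 °C), PCR-amplified and sequenced on an Illumina NextSeq500.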
# EHF = target: T2, EHF (Homo sapiens, UniProt Q9NZC4 1-300); details: protein: recombinant; tags: N-terminal GST; dsDNA, one strand shown
# T2 sequence: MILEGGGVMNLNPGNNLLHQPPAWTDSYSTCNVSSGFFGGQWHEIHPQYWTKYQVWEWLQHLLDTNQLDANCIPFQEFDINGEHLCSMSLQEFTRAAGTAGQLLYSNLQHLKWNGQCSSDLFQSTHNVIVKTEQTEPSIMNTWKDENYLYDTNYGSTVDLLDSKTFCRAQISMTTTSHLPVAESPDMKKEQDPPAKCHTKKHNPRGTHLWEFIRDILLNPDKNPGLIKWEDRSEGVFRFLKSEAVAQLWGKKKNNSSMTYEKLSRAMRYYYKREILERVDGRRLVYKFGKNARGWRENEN
# Procedure, shortened: as §1
# SPIB = SPIB (Homo sapiens, UniProt Q01892 1-262); details: protein: recombinant; tags: N-terminal GST; dsDNA, one strand shown
# Sequence of SPIB (Q01892 whole entry): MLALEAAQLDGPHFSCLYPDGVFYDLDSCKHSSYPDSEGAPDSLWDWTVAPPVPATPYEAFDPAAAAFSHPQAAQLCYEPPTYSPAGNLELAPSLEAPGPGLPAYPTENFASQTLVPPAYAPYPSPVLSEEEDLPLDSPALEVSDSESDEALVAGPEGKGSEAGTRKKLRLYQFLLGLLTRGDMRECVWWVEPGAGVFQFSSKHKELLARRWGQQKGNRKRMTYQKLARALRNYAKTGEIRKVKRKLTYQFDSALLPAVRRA
# Procedure, shortened: as §1
# ETV2 = target: T3, ETV2 (Homo sapiens, UniProt O00321 1-342); details: protein: recombinant; tags: N-terminal GST; dsDNA, one strand shown
# T3 sequence: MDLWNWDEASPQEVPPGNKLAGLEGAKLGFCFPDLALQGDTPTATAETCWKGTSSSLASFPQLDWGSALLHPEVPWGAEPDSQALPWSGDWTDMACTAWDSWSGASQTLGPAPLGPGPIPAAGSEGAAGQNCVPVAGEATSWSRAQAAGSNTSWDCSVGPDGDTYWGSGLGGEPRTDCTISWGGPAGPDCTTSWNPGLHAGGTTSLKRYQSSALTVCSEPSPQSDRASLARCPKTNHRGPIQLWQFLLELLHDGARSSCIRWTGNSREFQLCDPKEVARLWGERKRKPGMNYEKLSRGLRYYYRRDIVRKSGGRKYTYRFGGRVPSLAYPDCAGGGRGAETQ
# Procedure, shortened: as §1
# ETV7 = target: T4, ETV7 (Homo sapiens, UniProt Q9Y603 1-341); details: protein: recombinant; tags: N-terminal GST; dsDNA, one strand shown
# T4 sequence: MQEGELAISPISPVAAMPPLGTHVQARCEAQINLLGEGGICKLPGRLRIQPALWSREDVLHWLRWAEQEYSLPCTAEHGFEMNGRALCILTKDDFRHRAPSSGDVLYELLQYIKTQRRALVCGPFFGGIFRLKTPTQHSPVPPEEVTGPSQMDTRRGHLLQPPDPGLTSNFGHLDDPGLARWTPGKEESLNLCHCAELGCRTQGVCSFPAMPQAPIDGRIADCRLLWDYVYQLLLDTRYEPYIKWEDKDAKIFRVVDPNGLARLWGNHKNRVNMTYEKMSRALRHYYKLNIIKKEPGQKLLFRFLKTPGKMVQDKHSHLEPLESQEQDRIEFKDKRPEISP
# Procedure, shortened: as §1
# ETV3 = target: T5, ETV3 (Homo sapiens, UniProt P41162-2 1-143); details: protein: recombinant; tags: N-terminal GST; dsDNA, one strand shown
# T5 sequence: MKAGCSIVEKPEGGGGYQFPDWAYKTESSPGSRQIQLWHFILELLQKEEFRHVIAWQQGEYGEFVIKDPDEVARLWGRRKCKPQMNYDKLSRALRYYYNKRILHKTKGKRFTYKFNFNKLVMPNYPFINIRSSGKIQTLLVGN
# Procedure, shortened: as §1
# ETV6 = ETV6 (Homo sapiens, UniProt P41212 1-452); details: protein: recombinant; tags: N-terminal GST; dsDNA, one strand shown
# Sequence of ETV6 (P41212 whole entry): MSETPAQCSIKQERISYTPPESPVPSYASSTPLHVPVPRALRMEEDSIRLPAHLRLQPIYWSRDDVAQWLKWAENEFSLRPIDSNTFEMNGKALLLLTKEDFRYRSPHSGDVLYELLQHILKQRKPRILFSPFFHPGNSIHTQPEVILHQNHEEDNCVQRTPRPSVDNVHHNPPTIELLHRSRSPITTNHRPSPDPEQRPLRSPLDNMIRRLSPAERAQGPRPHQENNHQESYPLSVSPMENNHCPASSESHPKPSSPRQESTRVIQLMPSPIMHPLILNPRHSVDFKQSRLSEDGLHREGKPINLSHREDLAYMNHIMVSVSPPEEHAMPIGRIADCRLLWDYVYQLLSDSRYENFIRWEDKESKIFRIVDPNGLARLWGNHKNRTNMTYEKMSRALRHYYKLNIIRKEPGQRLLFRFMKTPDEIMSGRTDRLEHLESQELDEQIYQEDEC
# Procedure, shortened: as §1
# HSF1 = HSF1 (Homo sapiens, UniProt Q00613 1-529); details: protein: recombinant; tags: N-terminal GST; chain copies: 3; dsDNA, one strand shown
# Sequence of HSF1 (Q00613 whole entry): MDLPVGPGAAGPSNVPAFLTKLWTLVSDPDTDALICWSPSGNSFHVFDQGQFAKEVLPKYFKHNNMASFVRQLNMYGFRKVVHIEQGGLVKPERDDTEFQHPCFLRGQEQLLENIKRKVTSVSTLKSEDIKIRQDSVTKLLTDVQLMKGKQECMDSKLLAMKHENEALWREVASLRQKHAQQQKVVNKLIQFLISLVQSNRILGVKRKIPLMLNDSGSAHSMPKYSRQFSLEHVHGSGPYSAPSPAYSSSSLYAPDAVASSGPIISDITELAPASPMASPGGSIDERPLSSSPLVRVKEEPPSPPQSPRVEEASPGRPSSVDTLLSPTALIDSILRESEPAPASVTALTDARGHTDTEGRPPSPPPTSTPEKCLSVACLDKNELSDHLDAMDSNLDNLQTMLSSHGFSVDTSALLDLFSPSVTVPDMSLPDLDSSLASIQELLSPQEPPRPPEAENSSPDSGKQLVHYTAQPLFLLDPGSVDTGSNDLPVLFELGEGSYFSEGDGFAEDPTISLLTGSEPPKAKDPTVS
# Procedure, shortened: as §1
# ELK1 = target: T6, ELK1 (Homo sapiens, UniProt P19419 1-428); details: protein: recombinant; tags: N-terminal GST; dsDNA, one strand shown
# T6 sequence: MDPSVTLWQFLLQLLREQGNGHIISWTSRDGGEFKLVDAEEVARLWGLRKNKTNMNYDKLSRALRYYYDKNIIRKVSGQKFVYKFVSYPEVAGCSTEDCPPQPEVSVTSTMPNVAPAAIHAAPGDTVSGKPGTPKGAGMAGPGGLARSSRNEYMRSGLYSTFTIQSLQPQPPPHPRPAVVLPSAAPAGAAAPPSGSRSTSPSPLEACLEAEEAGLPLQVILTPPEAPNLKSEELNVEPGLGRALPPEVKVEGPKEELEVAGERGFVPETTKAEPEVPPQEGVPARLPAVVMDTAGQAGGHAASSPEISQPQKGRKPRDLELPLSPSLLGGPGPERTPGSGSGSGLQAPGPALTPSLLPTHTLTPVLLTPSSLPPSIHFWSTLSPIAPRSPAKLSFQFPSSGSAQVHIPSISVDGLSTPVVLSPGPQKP
# Procedure, shortened: as §1
# ELK3 = target: T7, ELK3 (Homo sapiens, UniProt P41970 1-407); details: protein: recombinant; tags: N-terminal GST; dsDNA, one strand shown
# T7 sequence: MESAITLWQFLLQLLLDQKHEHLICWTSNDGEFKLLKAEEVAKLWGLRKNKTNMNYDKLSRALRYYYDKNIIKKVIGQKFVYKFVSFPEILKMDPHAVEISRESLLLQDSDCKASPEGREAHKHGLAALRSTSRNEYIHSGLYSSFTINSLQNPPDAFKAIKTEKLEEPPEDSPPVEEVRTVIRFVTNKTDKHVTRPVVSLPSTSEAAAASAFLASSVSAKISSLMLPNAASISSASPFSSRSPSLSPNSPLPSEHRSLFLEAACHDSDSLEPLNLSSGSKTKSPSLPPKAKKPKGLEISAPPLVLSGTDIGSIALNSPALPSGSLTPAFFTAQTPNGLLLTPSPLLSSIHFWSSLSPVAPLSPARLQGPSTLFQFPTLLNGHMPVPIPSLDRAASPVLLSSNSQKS
# Procedure, shortened: as §1
# ELK4 = target: T8, ELK4 (Homo sapiens, UniProt P28324-2 1-405); details: protein: recombinant; tags: N-terminal GST; dsDNA, one strand shown
# T8 sequence: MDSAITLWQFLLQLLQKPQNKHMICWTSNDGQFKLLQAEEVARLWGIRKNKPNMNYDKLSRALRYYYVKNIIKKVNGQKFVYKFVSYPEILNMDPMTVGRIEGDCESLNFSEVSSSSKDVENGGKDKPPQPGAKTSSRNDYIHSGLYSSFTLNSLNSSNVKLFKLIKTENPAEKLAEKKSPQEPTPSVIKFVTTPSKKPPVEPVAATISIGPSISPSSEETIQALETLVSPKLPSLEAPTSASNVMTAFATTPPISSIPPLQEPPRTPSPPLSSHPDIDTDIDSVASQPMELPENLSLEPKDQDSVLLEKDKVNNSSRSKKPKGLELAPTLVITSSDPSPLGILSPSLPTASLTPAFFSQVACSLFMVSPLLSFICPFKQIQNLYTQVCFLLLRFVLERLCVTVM
# Procedure, shortened: as §1
# ETS2 = target: T9, ETS2 (Homo sapiens, UniProt P15036 1-469); details: protein: recombinant; tags: N-terminal GST; dsDNA, one strand shown
# T9 sequence: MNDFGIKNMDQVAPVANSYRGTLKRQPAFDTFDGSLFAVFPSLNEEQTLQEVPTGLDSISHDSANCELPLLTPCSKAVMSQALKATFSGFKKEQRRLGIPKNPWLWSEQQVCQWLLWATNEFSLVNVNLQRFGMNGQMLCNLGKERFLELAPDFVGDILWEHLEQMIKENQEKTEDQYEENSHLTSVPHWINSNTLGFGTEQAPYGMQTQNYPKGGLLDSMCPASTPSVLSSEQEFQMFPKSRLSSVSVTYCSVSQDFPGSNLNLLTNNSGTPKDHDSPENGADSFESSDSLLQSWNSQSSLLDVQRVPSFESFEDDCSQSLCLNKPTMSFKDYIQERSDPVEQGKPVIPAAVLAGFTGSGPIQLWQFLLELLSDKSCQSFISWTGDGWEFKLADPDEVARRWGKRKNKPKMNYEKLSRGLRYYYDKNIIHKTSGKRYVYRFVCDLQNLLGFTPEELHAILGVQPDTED
# Procedure, shortened: as §1
sequence,measurement,setting,value
TGCGGT,binding signal,FLI1,"1.09 fold enrichment (6-mer frequency, TF over GST control)"
same,binding signal,EHF,"1.07 fold enrichment (6-mer frequency, TF over GST control)"
same,binding signal,SPIB,"1.02 fold enrichment (6-mer frequency, TF over GST control)"
same,binding signal,ETV2,"1.08 fold enrichment (6-mer frequency, TF over GST control)"
same,binding signal,ETV7,"1 fold enrichment (6-mer frequency, TF over GST control)"
same,binding signal,ETV3,"1.01 fold enrichment (6-mer frequency, TF over GST control)"
same,binding signal,ETV6,"1.03 fold enrichment (6-mer frequency, TF over GST control)"
TACCAG,binding signal,HSF1,"1.22 fold enrichment (6-mer frequency, TF over GST control)"
CATCAG,binding signal,FLI1,"1 fold enrichment (6-mer frequency, TF over GST control)"
same,binding signal,ELK1,"1.04 fold enrichment (6-mer frequency, TF over GST control)"
same,binding signal,EHF,"1.03 fold enrichment (6-mer frequency, TF over GST control)"
same,binding signal,ELK3,"1.06 fold enrichment (6-mer frequency, TF over GST control)"
same,binding signal,ELK4,"1.06 fold enrichment (6-mer frequency, TF over GST control)"
same,binding signal,ETS2,"1 fold enrichment (6-mer frequency, TF over GST control)"
AGAAGG,binding signal,HSF1,"1.28 fold enrichment (6-mer frequency, TF over GST control)"
